From PubChem BioAssay (Tox21) come the findings set out here.

Activity calls are given as the source filed them. The call rests on the fitted dose curve.
On the % scale 0 is the no-effect control and ±100 the full control effect; potency means the concentration at half of the fitted maximal effect.

Sequence of Acetylcholinesterase (Homo sapiens) (P22303 whole entry, looked up): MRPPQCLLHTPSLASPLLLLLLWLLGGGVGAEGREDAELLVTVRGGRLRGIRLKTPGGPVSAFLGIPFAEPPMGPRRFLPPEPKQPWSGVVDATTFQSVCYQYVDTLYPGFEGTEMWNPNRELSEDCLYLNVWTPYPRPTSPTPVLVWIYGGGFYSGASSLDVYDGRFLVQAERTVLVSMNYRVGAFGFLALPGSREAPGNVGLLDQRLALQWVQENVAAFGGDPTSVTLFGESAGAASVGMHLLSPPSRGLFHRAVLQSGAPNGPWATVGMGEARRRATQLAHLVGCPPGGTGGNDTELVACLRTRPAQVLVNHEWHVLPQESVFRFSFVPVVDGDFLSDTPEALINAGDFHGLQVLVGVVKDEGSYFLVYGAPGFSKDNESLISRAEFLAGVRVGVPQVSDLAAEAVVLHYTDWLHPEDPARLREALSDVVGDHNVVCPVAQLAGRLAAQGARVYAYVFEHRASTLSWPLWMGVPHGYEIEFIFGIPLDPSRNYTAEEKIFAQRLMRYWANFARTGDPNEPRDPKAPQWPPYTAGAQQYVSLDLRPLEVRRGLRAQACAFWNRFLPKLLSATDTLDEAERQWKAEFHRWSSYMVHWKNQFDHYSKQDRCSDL

This experiment concerns the target Acetylcholinesterase (Homo sapiens) (UniProt P22303). In words: Acetylcholinesterase (AChE) small molecule antagonists: enzyme-based qHTS assay with human liver microsomes (AID 1347399). Further: nearly all actives have a fitted effect of over 60% in size. Particulars: Potency: qHTS inhibition; outcome: qHTS inhibition; series mostly up to 115 µM; activity change, negative = inhibition: at the top concentration. The method, boiled down: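 Recombinant human AChE (50 mU/mL in the enzyme mix) and human liver microsomes (0.25 mg/mL final) were preincubated with compound and NADPH (0.25 mg/mL final) for 30 min at 37 C. Acetylthiocholine/DTNB was then added; thiocholine was read colorimetrically after 10 min at room temperature.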
On the technique in general: qHTS replaces the single test concentration by a dilution series.
On to `CC(C)NCC(O)c1ccc2ccccc2c1` (stereo not given), for which the “activity change, negative = inhibition” value was 0% [at 53 µM] (inactive).
Still for that read-out and setting: then `CC(C)CCCO`, with -1.21% (inactive).
Still for that read-out and setting: next, `C[C@@H](O)[C@H]1C(=O)N2C(C(=O)O)=C(S[C@@H]3CN[C@H](CNS(N)(=O)=O)C3)[C@H](C)[C@H]12`: 0.945% [at 53 µM] (inactive); `Nc1ccc(N=Nc2ccccc2)c(N)c1`: 17.6% (inactive); `Oc1cc2c(cc1O)[C@H]1c3ccc(O)c(O)c3OC[C@@]1(O)C2`: -5.52% (inactive).
On the same count and under the same terms, next, `CO[C@@H]1[C@@H](O[C@@H]2O[C@H](C)[C@@H](O[C@H]3C[C@@](C)(O)[C@@H](O)[C@H](C)O3)[C@H](N(C)C)[C@H]2O)[C@@H](CC=O)C[C@@H](C)[C@@H](O[C@@H]2CC[C@H](N(C)C)[C@@H](C)O2)/C=C/C=C/C[C@@H](C)OC(=O)C[C@H]1OC(C)=O`: -0.503% [at 53 µM] (inactive); `CC1=C(/C=C/C(C)=C/C=C/C(C)=C/C=O)C(C)(C)CCC1`: 9.75% (inactive); `O=C(CCN1CCN2CCCC2C1)N1c2ccccc2Sc2ccc(Cl)cc21` (stereo not given): 1.34% [at 23.6 µM] (inactive).
Turning to `OCCCS`, the “activity change, negative = inhibition” value was 3.65% (inactive).
Still for that read-out and setting: then `CC(=O)N[C@@H](CC(C)C)C(=O)O`, with -1.97% [at 53 µM] (inactive); and `O=C(Nc1cccc2c(=O)cc(-c3nn[nH]n3)oc12)c1ccc(OCCCCc2ccccc2)cc1`, with -0.388% [at 53 µM] (inactive).
Still for that read-out and setting: next, `CCCCCCCCCCCCCCCCCC[N+](C)(C)C`: 7.32% (inactive); `CCOc1ccc(C(=O)OCCN(CC)CC)cc1`: 3.45% [at 53 µM] (inactive); `O=C(CCN1CCC(c2ccccc2)C1)c1ccc2c(c1)OCCO2` (stereo not given): -1.61% [at 53 µM] (inactive).
Still for that read-out and setting: next, `Cc1c(I)c(=O)n(-c2ccccc2)n1C`: 2.19% [at 53 µM] (inactive).
As to `Cc1ccc(C(=O)C(=O)O)cc1C`, the “activity change, negative = inhibition” value was -3.25% [at 53 µM] (inactive).
The same measure, in the same setting: then `CCCOc1ccc2c(c1)CC[C@@H]1[C@@H]2CC[C@]2(C)C(OC)CC[C@@H]12` (stereo not given in full), with -0.309% [at 53 µM] (inactive).
The same measure, in the same setting: next, `CC1(C)S[C@@H]2[C@H](NC(=O)C(c3ccccc3)S(=O)(=O)O)C(=O)N2[C@H]1C(=O)O` (stereo not given in full): -0.21% [at 53 µM] (inactive); `O=C1NC(=O)c2cccc3cccc1c23`: 0.306% (inactive); `CCC(=O)Oc1ccc2c(c1)CC[C@@H]1[C@@H]2CC[C@@]2(C)[C@H]1C[C@@H](OC(=O)CC)[C@@H]2OC(=O)CC`: -1.54% [at 53 µM] (inactive).
Same read-out and setting: next, `CCN(CC)C(=O)c1cc(S(=O)(=O)Cc2ccccc2)c(N2CCC(c3ccccc3)CC2)cc1N(CC)CCN(C)C`: 2.45% [at 53 µM] (inactive).
Regarding `CN(C)CCN(Cc1ccccc1)c1ccccn1`, the “activity change, negative = inhibition” value is -0.503% [at 53 µM] (inactive).
Same read-out and setting: next, `CCCCN(CCCC)CC(O)c1cc(Cl)cc2c1-c1ccc(Cl)cc1/C2=C/c1ccc(Cl)cc1` (stereo not given): 0.336% [at 53 µM] (inactive).
With `N=C(N)c1ccc2cc(OC(=O)c3ccc(N=C(N)N)cc3)ccc2c1`, the call was inactive.
For `C=COCCOCCOCCOC=C`, the “activity change, negative = inhibition” value is 0.226% (inactive).
Still for that read-out and setting: next, `Cc1ccc(-c2ncc(Cl)cc2-c2ccc(S(C)(=O)=O)cc2)cn1`: -0.567% [at 53 µM] (inactive).
The same measure, in the same setting: then `CCO[C@@H]1O[C@H](C(COCc2ccccc2)OCc2ccccc2)[C@H](OCc2ccccc2)[C@H]1O` (stereo not given in full), with -1.19% [at 53 µM] (inactive); and `CNC(=O)c1ccccc1Sc1ccc2c(/C=C/c3ccccn3)n[nH]c2c1`, with -1.48% [at 53 µM] (inactive).
In the case of `O=S(=O)(O)SSS(=O)(=O)O`, the Potency was 71 µM (active).
As for `CN(Cc1cc(Br)cc(Br)c1N)C1CCCCC1`, the “activity change, negative = inhibition” value is -0.337% [at 53 µM] (inactive).
As to `COc1ccc2cc(C=O)ccc2c1`, the “activity change, negative = inhibition” value was -6.75% [at 53 µM] (inactive).
With `NC1[C@H]2CN(c3nc4c(cc3F)c(=O)c(C(=O)O)cn4-c3ccc(F)cc3F)C[C@@H]12` (stereo not given in full), the outcome was inactive.
On to `CCCCCCCCCCCCCCN(CCO)CCO`, for which the “activity change, negative = inhibition” value is 0.76% (inactive).
Still for that read-out and setting: next, `OCc1c[nH]c2ccccc12`: -4.86% (inactive).
As to `CN(C)[C@@H](CCOc1cccc2ccccc12)c1ccccc1`, the “activity change, negative = inhibition” value is 0% [at 53 µM] (inactive).
The same measure, in the same setting: then `O=C(Cl)c1cc(C(=O)Cl)cc(C(=O)Cl)c1`, with -2.89% (inactive); and `CN(C)CC[C@@H](c1ccc(Br)cc1)c1ccccn1`, with 2.93% [at 53 µM] (inactive); and `CC(=O)Nc1cc(S(=O)(=O)O)cc2cc(S(=O)(=O)O)c(N=Nc3ccccc3)c(O)c12`, with 1.68% (inactive).
The same measure, in the same setting: then `NCc1cccc(C2CCN(C(=O)c3ccc(C#Cc4ccccc4F)o3)CC2)c1`, with 1.79% (inactive).
The same measure, in the same setting: next, `CS(=O)(=O)c1ccc(-c2cn3ccccc3n2)cc1`: -0.084% [at 53 µM] (inactive).
